Assay outcomes from PubChem.
Compounds with a hit are over-represented: about 4.1% of the library has one in this group of screens.
GDH-TPI counter-1 – GDH-TPI coupling enzyme inhibitors, primary screen, artefact control for M. tuberculosis FBA inhibitor project, biochemical, absorbance, full deck | inhibition, % at 4.8 µM | 1.2% of 360,000 active | GDH-TPI coupled enzyme counterscreen, NADH absorbance | AID 588335, 2011; in the data active means inhibition above about 30%;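 further: 0% = DMSO wells and 100% = wells lacking the enzyme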
Mtb UGM inh – M. tuberculosis UGM enzyme inhibitors, primary screen, biochemical, fluorescence polarization, single point | UDP-galactopyranose mutase (Mycobacterium tuberculosis (strain ATCC 25618 / H37Rv)), … | purified UGM, fluorescence polarization probe displacement | inhibition, % at 10 µM | 0.06% of 320,000 active; in the data active means inhibition above about 10%, passing the limit was not always enough
Target sequence (P9WIQ1 whole entry, looked up): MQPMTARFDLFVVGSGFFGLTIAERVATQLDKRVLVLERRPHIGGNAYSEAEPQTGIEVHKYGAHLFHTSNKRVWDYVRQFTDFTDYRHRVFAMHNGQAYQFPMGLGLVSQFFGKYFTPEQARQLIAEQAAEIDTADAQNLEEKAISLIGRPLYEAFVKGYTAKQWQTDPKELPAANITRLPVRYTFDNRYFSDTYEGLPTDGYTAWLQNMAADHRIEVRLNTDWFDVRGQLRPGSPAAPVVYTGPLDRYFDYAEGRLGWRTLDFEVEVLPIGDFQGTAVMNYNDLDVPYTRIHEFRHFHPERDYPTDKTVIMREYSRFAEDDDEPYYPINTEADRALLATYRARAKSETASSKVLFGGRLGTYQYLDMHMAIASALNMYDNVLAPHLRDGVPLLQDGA
Vc quorum ag – inducers of Vibrio cholerae quorum light production without autoinducers, primary screen, BH1578 luxS cqsA deficient, single point; V. cholerae BH1578 lux reporter, luminescence, 6 h; activation, % at 18.7 µM; 0.16% of 350,000 active; in the data active means activation mostly above about 9.7%, no sharp cut-off
Rv3671c protease – Rv3671c serine protease inhibitors, primary screen, biochemical, fluorescence polarization, M. tuberculosis H37Rv. inhibition, % at 5.96 µM. 0.048% of 320,000 active. AID 2606, 2010; in the data active means inhibition above about 38%;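 further: extracellular domain of Rv3671c used as enzyme; 0% = enzyme with DMSO and 100% = no enzyme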
RecA intein inh – Mtb RecA intein splicing inhibitors, primary screen, biochemical, fluorescence, HTS | Protein RecA (Mycobacterium tuberculosis (strain ATCC 25618 / H37Rv)), P9WHJ3 | cell-free RecA intein splicing | inhibition, % (test concentration not listed) | 0.75% of 290,000 active; in the data active means inhibition above about 30%;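 further: 0% = vehicle wells and 100% = reference inhibitor control wells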
Mtb FBA inh – Mtb FBA enzyme inhibitors, primary screen, biochemical, fluorescence, strain H37Rv; purified M. tuberculosis FBA, fluorescence read-out; AID 588726, 2011; inhibition, % at 1 µM; Fructose-bisphosphate aldolase (Mycobacterium tuberculosis (strain ATCC 25618 / H37Rv)), …; 2.3% of 360,000 active;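 further: 0% = vehicle and 100% = reference inhibitor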
Mtb FBA inh conf – M. tuberculosis aldolase blockers, biochemical, fluorescence, strain H37Rv, confirmation; inhibition, % at 1 µM; 78% of 5,600 active; purified M. tuberculosis FBA, fluorescence read-out; shares compounds with Mtb FBA inh;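 further: 0% = vehicle wells and 100% = reference inhibitor wells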
GDH-TPI counter-2 – GDH-TPI coupling enzyme inhibitors, artefact control for M. tuberculosis FBA inhibitor project, biochemical, fluorescence, high throughput | shares compounds with Mtb FBA inh | 81% of 5,600 active | GDH-TPI coupled enzyme counterscreen | inhibition, % at 1 µM; in the data active means inhibition above about 10%
GDH-TPI dose – GDH-TPI coupling enzyme inhibitors, dose response, artefact control for M. tuberculosis FBA inhibitor project, biochemical, fluorescence, IC50 | shares compounds with Mtb FBA inh | GDH-TPI coupled enzyme assay, artifact counterscreen | IC50, µM | 79% of 170 active; call rule not given here
* = called active by the depositor; i = inactive; . = no result given; + = active, no number. Unless noted, no stated cut-off is given here; in the data, active means inhibition above about 27%; inactive means the rest.

SMILES | GDH-TPI counter-1 | Mtb UGM inh | Vc quorum ag | Rv3671c protease | RecA intein inh | Mtb FBA inh | Mtb FBA inh conf | GDH-TPI counter-2 | others
CN(C)c1cc(-c2ccc(Cl)c(Cl)c2)oc(=O)c1Cl | 0.0 | 5.2 | -0.3 | -9.7 | 0.7 | -3.1 | . | .
C=CCNC(=S)N/N=C/c1ccc(-c2ccc(OC)cc2)o1 | 14.4 | -1.4 | -0.3 | 1.6 | 3.0 | 29.3* | -5.6 | -5.5
COc1ccc2nc(N)sc2c1 | 2.1 | -2.3 | -0.4 | 0.2 | -2.4 | 4.3 | . | .
COc1ccc(-c2cc(C(=O)NCCN3CCOCC3)c3ccccc3n2)cc1 | 17.7 | -1.6 | -7.7 | 5.9 | -0.4 | 47.0* | 81.1* | 93.1*
COCCn1c(-c2ccc(-c3ccccc3Cl)o2)nc2c1c(=O)[nH]c(=O)n2CC(C)C | 0.0 | 1.2 | -1.9 | -1.6 | 1.3 | 8.4 | . | .
CC1CC(NC(=O)c2cc3c(=O)n4ccccc4nc3n2C)CC(C)(C)C1 (stereo unspecified) | 7.4 | 1.2 | -0.2 | 2.1 | -205.4 | 72.4* | 71.3* | 62.4*
CCCCn1nc2cc(C(=O)NCCc3cccs3)ccc2c1OCC | -0.4 | -0.6 | i | 3.6 | 0.8 | 61.9* | 125.4* | 103.4*
Oc1ccc(CN2CCCCC2)nc1-c1ccccc1 | 3.4 | 0.3 | 2.9 | -2.2 | -0.6 | 86.5* | 16.0 | -0.5 | GDH-TPI dose=5.29*
CS(=O)(=O)N(CC(=O)N1CCN(Cc2ccccc2)CC1)c1cccc(Cl)c1 | 9.0 | 0.4 | -0.4 | -6.0 | -0.2 | -0.5 | . | .
O=C(CCNC(=O)C1CCN(S(=O)(=O)c2ccccc2)CC1)NCc1ccc(Cl)cc1Cl | 5.6 | -1.6 | -0.2 | 4.5 | -2.1 | 1.4 | . | .
CN1CCN(c2ncnc3c2ncn3[C@H]2CN(Cc3ccncc3)C[C@@H](CO)O2)CC1 | 8.0 | . | -0.4 | . | . | 3.5 | . | .
O=C(O)CNS(=O)(=O)c1ccc2c(c1)Cc1cc(S(=O)(=O)NCC(=O)O)ccc1-2 | -0.8 | -0.7 | 0.0 | 0.3 | . | 41.1* | -5.3 | -6.3
Cc1nnc(N2CCCC(C(=O)NCc3ccccc3F)C2)c2nn(-c3ccccc3)c(C)c12 (stereo unspecified) | 3.4 | -0.5 | -1.8 | -14.1 | -2.4 | 7.9 | . | .
Cc1cc(=O)n2[nH]cc(-c3ccccc3)c2n1 | 6.8 | 1.1 | 0.3 | . | -2.1 | 33.9* | 73.5* | 60.4*
CC(=O)Nc1sc(N/N=C\c2cccc(Cl)c2)nc1-c1cccs1 | 6.2 | -0.8 | i | 9.2 | 1.0 | 6.7 | . | .
CCCCOC(=O)Nc1ccc2c(C)cc(=O)oc2c1 | 16.5 | -1.9 | i | -5.8 | 0.2 | 83.8* | 6.8 | 2.4
Cc1ccc(-c2cc(C(=O)NCCN3CCOCC3)c3ccccc3n2)o1 | 22.7 | 3.3 | -1.4 | -6.3 | -60.7 | 42.8* | 119.7* | 89.5*
COc1ccc(-c2nc(C(=O)NCC3CCCO3)cc3c2[nH]c2ccccc23)cc1 (stereo unspecified) | 9.0 | 0.6 | -0.5 | -59.0 | 2.6 | 29.6* | + | +
COC(=O)CCC(C(=O)CN1C(=O)c2ccccc2C1=O)N1C(=O)c2ccccc2C1=O (stereo unspecified) | -4.1 | . | . | . | . | -2.4 | . | .
N#Cc1c(N2C(=O)c3ccc(C(=O)O)cc3C2=O)sc2c1CCCC2 | 1.5 | 1.3 | -0.9 | -2.5 | 0.5 | -1.3 | . | .
OC[C@@H]1[C@@H](c2ccccc2)C(c2cccc(Cl)c2)=NN1c1ccccc1 | -6.4 | . | i | . | . | 49.6* | 121.7* | 133.7*
CCOC(=O)Cn1cnc2c(nnn2-c2cccc(Cl)c2)c1=O | -9.2 | 0.9 | i | 1.1 | -3.0 | -5.3 | . | .
Cc1ccc(NC(=S)Nc2ccccn2)cc1C | -0.8 | 4.3 | -0.4 | -5.2 | 1.4 | -2.5 | . | .
CCN(CC)c1ccc2c(Cl)c(Br)c(=O)oc2c1 | 16.3 | -0.4 | i | -8.9 | -197.7 | 6.9 | . | .
CCN(C(=O)COc1ccc2ccc(=O)oc2c1)C1CCCCC1 | 7.7 | 0.9 | i | 4.0 | . | 34.6* | 71.8* | 50.7*
SMILES | GDH-TPI counter-1 | Mtb UGM inh | Vc quorum ag | Rv3671c protease | RecA intein inh | Mtb FBA inh | Mtb FBA inh conf | GDH-TPI counter-2 | others
O=c1[nH]c(CN2CCCCC2)ccc1O | 6.7 | . | 2.9 | . | . | -1.7 | . | .
CCOc1ccc2nc(C)cc(C(=O)O)c2c1 | 12.0 | 2.3 | -7.1 | 5.3 | 2.6 | 87.0* | 73.9* | 50.7*
COc1ccc(-c2cc3ccccc3oc2=O)cc1 | 13.0 | 2.4 | 0.4 | -8.2 | -1.3 | 60.3* | + | +
Nc1cc(C(=O)OCC(=O)NNC(=O)c2ccccc2)ccc1Cl | -12.2 | -1.5 | i | 2.1 | -7.4 | 4.0 | . | .
COc1c2ccc(C(=O)NCc3cc(C(F)(F)F)cc(C(F)(F)F)c3)cc2nn1C | 0.0 | -5.1 | -0.3 | 3.2 | -5.9 | 45.6* | 97.0* | 73.3*
CCc1ccc(S(=O)(=O)NCc2csc(C)n2)cc1 | 7.3 | -1.6 | i | . | -2.4 | 34.0* | 1.1 | -7.6
N#CCC(=O)N/N=C/c1ccc(N2N=C(c3ccccc3)CC2c2ccccc2)cc1 (stereo unspecified) | 3.7 | 4.2 | -2.2 | -10.9 | -52.5 | 84.7* | 11.8 | 4.6 | GDH-TPI dose=0.285*
Cn1cc2ccc([N+](=O)[O-])cc2n1 | 8.0 | 0.7 | -0.9 | -3.4 | 6.6 | 0.4 | . | .
CC1(C)CC(=O)C(C(c2ccc3c(c2)OCO3)C2C(=O)CC(C)(C)CC2=O)C(=O)C1 | . | . | . | . | . | 1.0 | . | .
Nc1ncnc2c(C3OC(CO)C(O)C3O)scc12 (stereo unspecified) | 10.3 | . | i | . | . | 73.6* | 179.8* | 119.4*
CCOc1ccccc1CNC(=O)c1ccc2nc(N3CCOCC3)sc2c1 | -9.1 | 1.2 | 0.1 | -1.8 | -1.1 | 1.3 | . | .
Cc1cccc(NC(=O)CN2CCN(C(=O)c3cncn3-c3ccc(F)cc3)CC2)c1C | 2.7 | -0.4 | i | -10.8 | . | -1.1 | . | .
CN(C(=O)c1ccncc1)c1nnc(-c2ccccn2)s1 | -2.6 | -1.1 | 2.6 | 3.7 | -2.6 | 47.6* | 146.2* | 132.7*
